About 2,000 (36%) of roughly 5,500 compounds were called active. About 18% were inconclusive and are not listed. No stated cut-off is given here; in the data, active means normalized growth mostly below about 0.91 (no sharp cut-off); inconclusive means no clear call, values can overlap the other calls; inactive means mostly above about 0.92. The list shows a part of the results.
Assay: chemical genetic growth profiling, strain panel (AID 1159580);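 further: tested at 20 µM; growth read once vehicle control cultures reached saturation at 30 °C; 1 = growth at the plate median or of vehicle wells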
Conditions: S. cerevisiae deletion strains, growth OD

Measured: normalized growth

CC[N+](C)(C)Cc1ccccc1Br
inactive: locus YAL040C, strain CLN3, stronger effect = lower value 0.99 | locus YCL061C, strain MRC1 (second series), stronger effect = lower value 1.01 | locus YDR363W, strain ESC2, stronger effect = lower value 0.991 | locus YER002W, strain NOP16, stronger effect = lower value 0.993 | locus YGR078C, strain PAC10, stronger effect = lower value 0.99 | locus YNL175C, strain NOP13, stronger effect = lower value 1.01 | locus YNL197C, strain WHI3, stronger effect = lower value 1.01 | locus YNL224C, strain SQS1, stronger effect = lower value 0.983 | locus YOR083W, strain WHI5 (second series), stronger effect = lower value 0.974 | locus YPL055C, strain LGE1, stronger effect = lower value 0.999 | locus YPL241C, strain CIN2, stronger effect = lower value 1.01

From PubChem BioAssay AID1159580 (chemical genetic matrix, 2015)
